In the library only some 11% were active in any assay of this set; here they are far more common.
ALDH1A1 inh: ALDH1A1 (human) enzyme inhibition | AID 1030 | P00352 | Purified ALDH1A1, NADH fluorescence, propionaldehyde substrate | Potency, µM (doses to about 75.3 µM), usual class: inhibitors | 7.3% of 220,000 active
HPGD block: inhibitors of human 15-hydroxyprostaglandin dehydrogenase (HPGD); P15428; purified HPGD, NADH fluorescence kinetic, PGE2 substrate; Potency, µM, hits mostly inhibitors; 4.3% of 150,000 active; AID 894
Target sequence (P15428 whole entry, looked up): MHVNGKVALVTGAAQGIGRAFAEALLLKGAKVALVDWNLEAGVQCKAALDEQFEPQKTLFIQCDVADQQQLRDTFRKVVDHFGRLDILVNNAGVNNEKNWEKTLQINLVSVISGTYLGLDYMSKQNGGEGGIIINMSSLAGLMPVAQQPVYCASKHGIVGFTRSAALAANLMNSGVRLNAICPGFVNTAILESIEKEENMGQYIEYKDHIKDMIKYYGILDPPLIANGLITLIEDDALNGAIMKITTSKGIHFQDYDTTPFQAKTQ
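NADH formation kinetics: reaction with 30 uM PGE2 and 1 mM NAD+ (final), 20 nM enzyme, Tris-HCl pH 8 with Tween 20, after 15 min compound preincubation at room temperature. Fluorescence change, last versus first of five reads.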
PNC assembly inh: perinucleolar compartment assembly inhibition | PC3M PTB-GFP, PNC prevalence imaging, 16 h; active compounds read low | activity change (PNC), negative = inhibition, % at 10 µM | 3.1% of 140,000 active;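 active = readout at or below -70, meaning at least 70% loss of cells showing the perinucleolar compartment, a nuclear body marking cancer cells; inconclusive = readout between -30 and a set limit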
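Compounds are pinned in duplicate onto adhered PC3M cells stably expressing GFP-tagged PTB and incubated 16 h at 37 C. Cells are then fixed, nuclei stained with Hoechst, and PNC-positive cells counted.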
Numbers stand for hits; . = inactive; ? = inconclusive; / = no result given; [ ] = dose if it differs, or a comment. Unless noted, calls come from the whole dose curve; as a rule, active = well fitted inhibition curve with a large enough effect (not every such curve was filed as active); inconclusive = small, poorly fitted or top-dose-only effect, or another doubt; inactive = no such curve, though single readings can be large or run the other way.

SMILES	ALDH1A1 inh	HPGD block	PNC assembly inh
CCCOc1ccc(C(=O)NC(=S)Nc2nc3ccc(C)cc3s2)cc1	.	.	.
CCc1ccc(OCC(=O)Nc2cc(S(=O)(=O)CC)ccc2O)cc1	?	.	?
CCOC(=O)c1c(NC(=O)COC(=O)Cn2c(C(F)(F)F)nc3ccccc32)sc(C)c1C	.	.	?
O=C(NCc1ccccn1)NC1CCCCC1	.	.	.
C=CCN1C(=O)/C(=C/c2ccc(OC(C)=O)c(OCC)c2[N+](=O)[O-])SC1=S	.	/	/
CN(C)/C=N/c1sc2c(c1C#N)CCC2	10µM	25.1µM	.
CCc1ccc2c(c1)c1nc(C)sc1n2CC(=O)OC	.	.	?
COC(=O)c1sccc1NC(=O)CSc1nnnn1-c1ccccc1F	14.1µM	.	?
COCCNC(=O)Cn1nc(C)c([N+](=O)[O-])c1C	.	/	/
CNCc1ccccc1Sc1cccc(O)c1	.	.	?
O=[N+]([O-])c1cccc(-c2nc(Oc3ccc(Cl)cc3)c3ccccc3n2)c1	?	25.1µM	?
CCOc1ccc(C(=O)CSc2nnc(C3CC3)n2C)cc1	7.9µM	.	.
COc1ccc(C(CC(=O)Nc2ccccc2OC)n2cccc2)cc1 (stereo unspecified)	.	25.1µM	.
C(=C1/CCCC2=C1Nc1ncnn1C2c1ccccc1)/c1ccccc1 (stereo unspecified)	.	25µM	?
O=C(CCSCc1ccccc1Cl)NC1CCCC1	.	11µM	.
O=C(NC(=S)Nc1ccc(NC(=O)c2cccs2)cc1)c1ccco1	?	.	.
COc1cc(NC(=O)CN2C(=O)NC(c3ccccc3)(c3ccccc3)C2=O)c(C)cc1[N+](=O)[O-]	?	.	?
CCCCCCCOc1ccc(OC(=O)c2ccncc2)cc1	.	.	.
Cc1ccccc1Cn1c(O)c(N=NC(=S)Nc2ccccc2F)c2ccccc21	32µM	/	/
COC(=O)c1ccc2nc(C)cc(Nc3ccc(N(C)C)cc3)c2c1	?	.	-119
O=C(/C=C/c1ccc(F)cc1)NCC1(c2ccccc2)CCOCC1	.	.	?
CNC(=O)NC(=O)COC(=O)c1n[nH]c2ccccc12	.	/	/
O=C1Nc2ccccc2C(O)(C(=O)NCc2ccc3c(c2)OCO3)N1c1ccc(Cl)c(Cl)c1 (stereo unspecified)	?	.	.
COC(=O)CSc1nc2c(c(=O)n(C)c(=O)n2C)n1CCC(C)C	12.6µM	14.1µM	?
COc1ccc2c(c1)-c1c(sn(-c3ccccc3)c1=S)C(C)(C)N2	.	.	?
SMILES	ALDH1A1 inh	HPGD block	PNC assembly inh
O=C(NC(=S)Nc1ccc(N2CCCCC2)cc1)c1ccc2c(c1)OCCO2	10µM	28µM	.
O=C(CCNC(=O)c1ccccc1Cl)Nc1ccc(Cl)c(C(F)(F)F)c1	.	22µM	.
COc1ccc(CCNC(=O)c2ccc(CNS(=O)(=O)c3ccc(C(C)(C)C)cc3)cc2)cc1OC	?	.	?
CCCCCNC(=O)CCCCn1c(=O)[nH]c2cc(OCC)c(OCC)cc2c1=O	.	.	?
FC(F)(F)c1ccccc1C1C2=C(Nc3ncnn31)c1ccccc1CCC2 (stereo unspecified)	?	.	.
Cc1ccc(NC(=O)CN(C)C(=O)c2n[nH]c(=O)c3ccccc23)cc1	.	/	/
Cc1ccc(CN2C(=O)CCC2C(=O)NCCN2CCN(c3cccc(Cl)c3)CC2)cc1 (stereo unspecified)	.	/	/
CCC/C(O)=N\S(=O)(=O)c1ccc(N=NN(C)C)cc1	.	.	.
COC(=O)c1cc(S(=O)(=O)NCc2ccc(S(N)(=O)=O)cc2)oc1C	.	/	/
CS(=O)(=O)c1ccc(C(=O)N2CCc3ccccc3C2)cc1	.	/	/
CCN1CCN(CCn2c(=S)[nH]c3ccccc3c2=O)CC1	.	.	?
Cc1ccccc1OC1C=CC(C#Cc2ccc(Br)cc2)OC1CO (stereo unspecified)	.[13.5 µM]	/	/
CCSC1=NC2(CCCCC2)Nc2sc3c(c21)CCCC3	7.1µM	4.5µM	?
CC(=O)N1C(=O)C2(C(C#N)=C(N)Oc3cc(C)oc(=O)c32)c2ccccc21 (stereo unspecified)	.	.	-115
COc1ccc(NC(=O)COC(=O)CCCOc2ccc(Cl)cc2Cl)cc1	.	.	?
O=C(O)C1C2C=CC3(CN(Cc4ccccn4)C(=O)C13)O2 (stereo unspecified)	.	.	.

Screening data (PubChem)
